Laboratory results from paper PMC7862700, “An all-to-all approach to the identification of sequence-specific readers for epigenetic DNA modifications on cytosine”.

How the values were obtained:
Experiment in all cases: DAPPL (digital affinity profiling via proximity ligation, sequencing); 10 mM Tris-HCl pH 7.5, 50 mM NaCl, 1 mM DTT, 4% glycerol, room temperature, 30 min; GST-TFs on glutathione beads, 16-mer random dsDNA library, 0.1% formaldehyde crosslink after washing; high values mean tight binding
Conditions in all cases: protein: recombinant; tags: N-terminal GST; dsDNA, one strand shown
ERF = target: T1, ERF (Homo sapiens, UniProt P50548 1-548)
T1 sequence: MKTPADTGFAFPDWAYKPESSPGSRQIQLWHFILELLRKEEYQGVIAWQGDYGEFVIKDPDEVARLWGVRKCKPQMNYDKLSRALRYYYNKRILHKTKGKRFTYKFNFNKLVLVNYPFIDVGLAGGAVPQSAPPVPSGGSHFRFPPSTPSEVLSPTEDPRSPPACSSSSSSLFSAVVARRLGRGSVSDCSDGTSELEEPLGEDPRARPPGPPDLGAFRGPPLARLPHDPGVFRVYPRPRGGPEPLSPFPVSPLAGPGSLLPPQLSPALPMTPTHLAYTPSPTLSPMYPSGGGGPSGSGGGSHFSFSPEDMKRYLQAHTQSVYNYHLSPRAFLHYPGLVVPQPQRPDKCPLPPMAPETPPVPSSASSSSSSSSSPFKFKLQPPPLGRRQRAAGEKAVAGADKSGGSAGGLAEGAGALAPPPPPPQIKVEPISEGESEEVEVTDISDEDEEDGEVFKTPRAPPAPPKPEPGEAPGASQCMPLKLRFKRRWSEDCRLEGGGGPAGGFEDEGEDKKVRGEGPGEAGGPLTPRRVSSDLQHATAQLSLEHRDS
Procedure, shortened: (§1)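 Pools of DNA-barcoded human transcription factors, expressed in yeast as GST fusions on glutathione beads and combined with a tag-only sample, were incubated with 200 nmole of a 16-mer random double-stranded DNA library. Incubation took 30 min at room temperature in Tris/NaCl/DTT/glycerol buffer and was followed by washing, 0.1% formaldehyde crosslinking, proximity ligation (BsaI/T4 ligase, 1 h, 37 °C), PCR amplification and sequencing on an Illumina NextSeq500. Binding signal is the ratio of a hexamer's read frequency for a factor to its frequency for the tag-only sample.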

ETV3L = target: T2, ETV3L (Homo sapiens, UniProt Q6ZN32 1-361)
T2 sequence: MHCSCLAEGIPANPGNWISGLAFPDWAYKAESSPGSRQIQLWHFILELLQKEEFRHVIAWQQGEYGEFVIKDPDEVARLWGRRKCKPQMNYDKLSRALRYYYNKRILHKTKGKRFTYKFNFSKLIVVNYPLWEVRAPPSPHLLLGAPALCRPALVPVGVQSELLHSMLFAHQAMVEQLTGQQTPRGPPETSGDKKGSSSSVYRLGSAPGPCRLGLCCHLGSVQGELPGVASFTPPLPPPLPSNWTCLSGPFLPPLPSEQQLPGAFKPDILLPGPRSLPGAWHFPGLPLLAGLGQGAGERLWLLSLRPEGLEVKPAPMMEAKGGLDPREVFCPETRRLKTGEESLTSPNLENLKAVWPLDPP
Procedure, shortened: as §1

ETS2 = target: T3, ETS2 (Homo sapiens, UniProt P15036 1-469)
T3 sequence: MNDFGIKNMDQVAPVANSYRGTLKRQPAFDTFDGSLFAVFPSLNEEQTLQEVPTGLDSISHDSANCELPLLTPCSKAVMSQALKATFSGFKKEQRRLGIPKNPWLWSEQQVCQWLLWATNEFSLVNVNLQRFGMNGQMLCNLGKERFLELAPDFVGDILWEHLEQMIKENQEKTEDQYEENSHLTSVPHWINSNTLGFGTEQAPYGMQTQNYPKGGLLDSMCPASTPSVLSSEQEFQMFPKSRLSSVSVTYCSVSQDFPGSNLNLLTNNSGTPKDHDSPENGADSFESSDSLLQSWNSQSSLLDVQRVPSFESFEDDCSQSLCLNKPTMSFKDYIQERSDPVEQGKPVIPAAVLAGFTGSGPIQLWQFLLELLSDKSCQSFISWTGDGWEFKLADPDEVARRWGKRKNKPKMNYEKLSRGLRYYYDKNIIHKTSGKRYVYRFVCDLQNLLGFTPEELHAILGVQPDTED
Procedure, shortened: as §1

SPDEF = target: T4, SPDEF (Homo sapiens, UniProt O95238 1-335)
T4 sequence: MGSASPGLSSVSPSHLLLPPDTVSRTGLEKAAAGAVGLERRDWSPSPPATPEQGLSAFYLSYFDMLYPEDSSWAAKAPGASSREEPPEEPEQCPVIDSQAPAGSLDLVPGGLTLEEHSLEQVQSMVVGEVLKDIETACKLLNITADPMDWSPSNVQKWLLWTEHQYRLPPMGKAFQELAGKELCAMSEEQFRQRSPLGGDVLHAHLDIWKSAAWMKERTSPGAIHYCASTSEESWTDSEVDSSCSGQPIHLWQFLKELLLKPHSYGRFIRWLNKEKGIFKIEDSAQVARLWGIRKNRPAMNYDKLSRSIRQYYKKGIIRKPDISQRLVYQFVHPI
Procedure, shortened: as §1

ETV7 = target: T5, ETV7 (Homo sapiens, UniProt Q9Y603 1-341)
T5 sequence: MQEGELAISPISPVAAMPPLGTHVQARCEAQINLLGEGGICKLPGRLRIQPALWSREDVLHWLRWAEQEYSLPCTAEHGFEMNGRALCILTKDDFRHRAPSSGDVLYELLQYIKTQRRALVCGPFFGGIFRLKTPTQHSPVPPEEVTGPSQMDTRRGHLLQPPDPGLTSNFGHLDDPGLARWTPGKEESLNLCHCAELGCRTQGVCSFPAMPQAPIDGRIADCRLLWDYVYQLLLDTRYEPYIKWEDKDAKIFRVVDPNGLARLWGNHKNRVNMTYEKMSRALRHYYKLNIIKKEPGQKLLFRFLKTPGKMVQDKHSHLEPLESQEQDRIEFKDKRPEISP
Procedure, shortened: as §1

ELF5 = target: T6, ELF5 (Homo sapiens, UniProt Q9UKW6-2 1-255)
T6 sequence: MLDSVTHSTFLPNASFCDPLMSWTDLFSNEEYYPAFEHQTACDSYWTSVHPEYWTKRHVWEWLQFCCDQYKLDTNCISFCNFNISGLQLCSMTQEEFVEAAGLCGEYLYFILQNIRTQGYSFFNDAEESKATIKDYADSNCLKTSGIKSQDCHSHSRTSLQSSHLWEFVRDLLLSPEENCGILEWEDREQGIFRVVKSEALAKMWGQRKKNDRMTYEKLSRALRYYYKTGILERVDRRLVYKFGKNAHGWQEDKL
Procedure, shortened: as §1

ETV3 = target: T7, ETV3 (Homo sapiens, UniProt P41162-2 1-143)
T7 sequence: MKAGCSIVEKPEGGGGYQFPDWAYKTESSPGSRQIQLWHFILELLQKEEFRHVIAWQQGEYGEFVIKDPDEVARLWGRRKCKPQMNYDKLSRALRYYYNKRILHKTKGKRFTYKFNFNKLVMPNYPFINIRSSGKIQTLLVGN
Procedure, shortened: as §1

ETV6 = ETV6 (Homo sapiens, UniProt P41212 1-452)
Sequence of ETV6 (P41212 whole entry): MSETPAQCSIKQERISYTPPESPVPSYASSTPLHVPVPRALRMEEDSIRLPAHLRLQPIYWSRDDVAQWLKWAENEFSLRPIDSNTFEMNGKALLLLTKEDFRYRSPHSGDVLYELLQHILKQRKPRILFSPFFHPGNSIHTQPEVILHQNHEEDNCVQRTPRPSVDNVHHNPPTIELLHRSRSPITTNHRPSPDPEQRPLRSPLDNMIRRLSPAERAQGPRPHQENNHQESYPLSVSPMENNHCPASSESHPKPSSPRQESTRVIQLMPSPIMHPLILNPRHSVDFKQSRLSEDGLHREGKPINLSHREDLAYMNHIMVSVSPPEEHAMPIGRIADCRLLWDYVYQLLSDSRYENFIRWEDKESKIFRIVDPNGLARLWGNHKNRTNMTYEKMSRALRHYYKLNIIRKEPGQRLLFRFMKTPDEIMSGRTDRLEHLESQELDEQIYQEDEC
Procedure, shortened: as §1

CCTAAT was tested, and the binding signal (ERF) was 1.24 fold enrichment (6-mer frequency, TF over GST control), the binding signal (ETV3L) was 1.33 fold enrichment (6-mer frequency, TF over GST control) and the binding signal (ETS2) was 1.33 fold enrichment (6-mer frequency, TF over GST control). For the same sequence, the binding signal (SPDEF) was 1.36 fold enrichment (6-mer frequency, TF over GST control), the binding signal (ETV7) was 1.31 fold enrichment (6-mer frequency, TF over GST control) and the binding signal (ELF5) was 1.25 fold enrichment (6-mer frequency, TF over GST control). For the same sequence, the binding signal (ETV3) was 1.22 fold enrichment (6-mer frequency, TF over GST control) and the binding signal (ETV6) was 1.31 fold enrichment (6-mer frequency, TF over GST control).

In the case of ATGGTT, the binding signal (ERF) was 1.27 fold enrichment (6-mer frequency, TF over GST control), the binding signal (ETV3L) was 1.36 fold enrichment (6-mer frequency, TF over GST control) and the binding signal (ETS2) was 1.36 fold enrichment (6-mer frequency, TF over GST control). For the same sequence, the binding signal (SPDEF) was 1.18 fold enrichment (6-mer frequency, TF over GST control), the binding signal (ETV7) was 1.27 fold enrichment (6-mer frequency, TF over GST control) and the binding signal (ELF5) was 1.27 fold enrichment (6-mer frequency, TF over GST control). The binding signal (ETV3) was 1.34 fold enrichment (6-mer frequency, TF over GST control) and the binding signal (ETV6) was 1.3 fold enrichment (6-mer frequency, TF over GST control).

In the case of TCTGCA, the binding signal (ERF) was 1.29 fold enrichment (6-mer frequency, TF over GST control), the binding signal (ETV3L) was 1.42 fold enrichment (6-mer frequency, TF over GST control) and the binding signal (ETS2) was 1.34 fold enrichment (6-mer frequency, TF over GST control). The binding signal (SPDEF) was 1.32 fold enrichment (6-mer frequency, TF over GST control), the binding signal (ETV7) was 1.28 fold enrichment (6-mer frequency, TF over GST control) and the binding signal (ELF5) was 1.29 fold enrichment (6-mer frequency, TF over GST control). The binding signal (ETV3) was 1.2 fold enrichment (6-mer frequency, TF over GST control) and the binding signal (ETV6) was 1.23 fold enrichment (6-mer frequency, TF over GST control).

In the case of AACCTG, the binding signal (ERF) was 1.17 fold enrichment (6-mer frequency, TF over GST control), the binding signal (ETV3L) was 1.08 fold enrichment (6-mer frequency, TF over GST control) and the binding signal (ETS2) was 1.27 fold enrichment (6-mer frequency, TF over GST control). For the same sequence, the binding signal (SPDEF) was 1.13 fold enrichment (6-mer frequency, TF over GST control), the binding signal (ETV7) was 1.21 fold enrichment (6-mer frequency, TF over GST control) and the binding signal (ELF5) was 1.16 fold enrichment (6-mer frequency, TF over GST control). The binding signal (ETV3) was 1.2 fold enrichment (6-mer frequency, TF over GST control) and the binding signal (ETV6) was 1.14 fold enrichment (6-mer frequency, TF over GST control).

With CTGCTA the binding signal (ERF) was 1.49 fold enrichment (6-mer frequency, TF over GST control), the binding signal (ETV3L) was 1.38 fold enrichment (6-mer frequency, TF over GST control) and the binding signal (ETS2) was 1.49 fold enrichment (6-mer frequency, TF over GST control). The binding signal (SPDEF) was 1.4 fold enrichment (6-mer frequency, TF over GST control), the binding signal (ETV7) was 1.5 fold enrichment (6-mer frequency, TF over GST control) and the binding signal (ELF5) was 1.43 fold enrichment (6-mer frequency, TF over GST control). The binding signal (ETV3) was 1.39 fold enrichment (6-mer frequency, TF over GST control) and the binding signal (ETV6) was 1.39 fold enrichment (6-mer frequency, TF over GST control).

In the case of TTAAAA, the binding signal (ERF) was 1.3 fold enrichment (6-mer frequency, TF over GST control), the binding signal (ETV3L) was 1.27 fold enrichment (6-mer frequency, TF over GST control) and the binding signal (ETS2) was 1.17 fold enrichment (6-mer frequency, TF over GST control). For the same sequence, the binding signal (SPDEF) was 1.15 fold enrichment (6-mer frequency, TF over GST control), the binding signal (ETV7) was 1.26 fold enrichment (6-mer frequency, TF over GST control) and the binding signal (ELF5) was 1.11 fold enrichment (6-mer frequency, TF over GST control). For the same sequence, the binding signal (ETV3) was 1.17 fold enrichment (6-mer frequency, TF over GST control) and the binding signal (ETV6) was 1.19 fold enrichment (6-mer frequency, TF over GST control).

For CTTAGC, the binding signal (ERF) was 1.25 fold enrichment (6-mer frequency, TF over GST control), the binding signal (ETV3L) was 1.23 fold enrichment (6-mer frequency, TF over GST control) and the binding signal (ETS2) was 1.18 fold enrichment (6-mer frequency, TF over GST control). For the same sequence, the binding signal (SPDEF) was 1.15 fold enrichment (6-mer frequency, TF over GST control), the binding signal (ETV7) was 1.16 fold enrichment (6-mer frequency, TF over GST control) and the binding signal (ELF5) was 1.16 fold enrichment (6-mer frequency, TF over GST control). For the same sequence, the binding signal (ETV3) was 1.22 fold enrichment (6-mer frequency, TF over GST control) and the binding signal (ETV6) was 1.2 fold enrichment (6-mer frequency, TF over GST control).
